This passage reports growth results from PubChem BioAssay (NCI).

Structures are written as SMILES. The panel holds about 83,000 compounds, 20% with a hit somewhere; the sample as a whole holds those more often.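 Interpretation: 100, growth as untreated; towards 0, rising growth inhibition; 0, no net growth; 0 to -100, cell death. Compounds scoring below 10 were considered active.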 Values without a mark were called inactive. Active and inactive are the calls of the source.

Some test systems named below: SK-MEL-2 melanoma; EKVX NSCLC; SN12C renal; UO-31 renal; TK-10 renal; ACHN renal; CAKI-1 renal; A498 renal; CCRF-CEM leukemia; MOLT-4 leukemia; SR leukemia; RPMI-8226 leukemia; OVCAR-8 ovarian; OVCAR-5 ovarian; OVCAR-4 ovarian; SK-OV-3 ovarian; IGROV1 ovarian; OVCAR-3 ovarian; HS 578T breast; NCI/ADR-RES ovarian.
Assay in all cases: NCI-60 one-dose screen, 48 h (100 = growth as untreated, 0 = no growth, -100 = all killed)
What all share (conditions): 10 µM unless noted

For `OC(c1cc2ccc(C(F)(F)F)cc2c2cc(C(F)(F)F)ccc12)C1CCCCN1` (configuration not stated), the growth was -83.1% (active) with SK-MEL-2 melanoma; -96.7% (active) with EKVX NSCLC; -90.8% (active) with SN12C renal; -95.8% (active) in the assay with UO-31 renal; -89.5% (active) in the assay with TK-10 renal; -94.1% (active) in the assay on ACHN renal. Besides, the growth is -93.8% (active) in the assay with CAKI-1 renal; -65.6% (active) in the assay with A498 renal; -68% (active) with CCRF-CEM leukemia; -73.4% (active) with MOLT-4 leukemia; -84.7% (active) with SR leukemia; -54.5% (active) with RPMI-8226 leukemia. The growth was -63.8% (active) in the assay with OVCAR-8 ovarian; -99% (active) with OVCAR-5 ovarian; -100% (active) with OVCAR-4 ovarian; -100% (active) with SK-OV-3 ovarian; -83.9% (active) with IGROV1 ovarian; -100% (active) with OVCAR-3 ovarian. The figures for the growth with HS 578T breast and in the assay on NCI/ADR-RES ovarian were -44.2% (active) and -84.6% (active), respectively.
As for `Cc1cc(C(=C2C=CC(=Nc3ccccc3)C=C2)c2ccc(Nc3ccccc3)cc2)ccc1N`, the growth in the assay on SK-MEL-2 melanoma was -87.4% (active); in the assay on EKVX NSCLC it was -42.7% (active); in the assay on SN12C renal it was -63.5% (active); with UO-31 renal, -67.4% (active); in the assay with TK-10 renal, -64.7% (active); in the assay on ACHN renal it was -89.8% (active). Besides, the growth is -56.6% (active) in the assay with CAKI-1 renal; -78.8% (active) with A498 renal; 3.34% (active) with CCRF-CEM leukemia; 22.2% in the assay with MOLT-4 leukemia; 9.34% (active) in the assay with SR leukemia; 4.29% (active) with RPMI-8226 leukemia. For the same molecule, the growth was -59.3% (active) in the assay with OVCAR-8 ovarian; -60% (active) in the assay with OVCAR-5 ovarian; -74.2% (active) in the assay with OVCAR-4 ovarian; -64.8% (active) in the assay on SK-OV-3 ovarian; -26.9% (active) with IGROV1 ovarian; -93.7% (active) in the assay on OVCAR-3 ovarian.
With `CCOC(=O)C1(C)CCCC1N` (configuration not stated), the growth with SK-MEL-2 melanoma is 113%; with EKVX NSCLC, 108%; in the assay on SN12C renal it was 101%; in the assay with UO-31 renal it was 83.7%; in the assay with TK-10 renal it was 98.7%; with ACHN renal, 106%. The growth was 87.6% in the assay on CAKI-1 renal; 106% in the assay with A498 renal; 103% in the assay with CCRF-CEM leukemia; 103% in the assay with MOLT-4 leukemia; 90.1% in the assay on SR leukemia; 109% in the assay on RPMI-8226 leukemia. The growth with OVCAR-8 ovarian is 106%; with OVCAR-5 ovarian, 106%; in the assay with OVCAR-4 ovarian, 99.2%; in the assay with SK-OV-3 ovarian it was 131%; with IGROV1 ovarian, 104%; in the assay on OVCAR-3 ovarian, 104%. Further, the results for the growth with HS 578T breast and in the assay on NCI/ADR-RES ovarian were 98.5% and 116%, respectively.
Turning to `Cn1c(-c2ccccc2)c(/C=C/C2=[N+](C)c3ccccc3C2(C)C)c2ccccc21`, the growth is 6.41% (active) in the assay on SK-MEL-2 melanoma; 20% with EKVX NSCLC; 7.02% (active) with SN12C renal; 74% in the assay with UO-31 renal; 3.06% (active) with TK-10 renal; 18.2% with ACHN renal. In addition, the growth with CAKI-1 renal is 35.6%; in the assay with A498 renal, 3.03% (active); in the assay with CCRF-CEM leukemia, 8% (active); in the assay on MOLT-4 leukemia it was -10.6% (active); in the assay on SR leukemia, 9.26% (active); in the assay with RPMI-8226 leukemia, -1.71% (active). The growth in the assay on OVCAR-8 ovarian was 2.16% (active); in the assay on OVCAR-5 ovarian it was 33.9%; with OVCAR-4 ovarian, 12.2%; in the assay with SK-OV-3 ovarian it was -9.3% (active); in the assay on IGROV1 ovarian it was 33.9%; with OVCAR-3 ovarian it was 6.26% (active). The growth is 11% in the assay on HS 578T breast and 86.8% in the assay with NCI/ADR-RES ovarian.
Take `CC1(C)OC2C(COC(c3ccccc3)(c3ccccc3)c3ccccc3)OC(c3c[nH]c4c(N)ncnc34)C2O1` (configuration not stated): the growth with SK-MEL-2 melanoma was 69.8%; in the assay on EKVX NSCLC it was 55.3%; in the assay on SN12C renal it was 50.1%; in the assay with UO-31 renal it was 58.3%; in the assay with TK-10 renal, 84.2%; in the assay with ACHN renal, 52.2%. Besides, the growth with CAKI-1 renal is 56.6%; with A498 renal it was 74.7%; in the assay on CCRF-CEM leukemia, 36.3%; in the assay on MOLT-4 leukemia, -7.93% (active); in the assay with SR leukemia it was 28.3%; in the assay with RPMI-8226 leukemia it was 27.4%. Also, the growth in the assay on OVCAR-8 ovarian is 56.1%; with OVCAR-5 ovarian, 82.9%; in the assay on OVCAR-4 ovarian, 50.1%; with SK-OV-3 ovarian, 70%; in the assay on IGROV1 ovarian, 75.5%; in the assay with OVCAR-3 ovarian, 53.8%. Further, the growth with HS 578T breast was 77.5%; in the assay on NCI/ADR-RES ovarian, 86.9%.
With `NC(CS/C(Cl)=C/Cl)C(=O)O` (configuration not stated), the growth is 53.7% in the assay on SK-MEL-2 melanoma; 81.4% with EKVX NSCLC; 87% in the assay on SN12C renal; 82.6% in the assay with UO-31 renal; 117% in the assay with TK-10 renal; 95.2% in the assay on ACHN renal. Also, the growth in the assay with CAKI-1 renal is 89.6%; in the assay with A498 renal, -60% (active); with CCRF-CEM leukemia, 66.5%; with MOLT-4 leukemia it was 97.1%; with SR leukemia, 96%; with RPMI-8226 leukemia, 36.2%. The growth in the assay with OVCAR-8 ovarian is 64.6%; in the assay on OVCAR-5 ovarian it was 99.8%; in the assay with OVCAR-4 ovarian it was 101%; in the assay on SK-OV-3 ovarian, 94%; in the assay on IGROV1 ovarian, 96.4%; with OVCAR-3 ovarian it was 102%. In addition, the values for the growth with HS 578T breast and with NCI/ADR-RES ovarian were 104% and 86.2%, respectively.
On to `CN(C)CCN(C)CC(C)(C)C(=O)/C=C/c1ccc(Cl)c(Cl)c1`, for which the growth in the assay on SK-MEL-2 melanoma is -93.3% [100 µM] (active); in the assay on EKVX NSCLC, -82.4% [100 µM] (active); with SN12C renal, -96.2% [100 µM] (active); in the assay on UO-31 renal it was -100% [100 µM] (active); in the assay with TK-10 renal it was -97.7% [100 µM] (active); with ACHN renal, -100% [100 µM] (active). In addition, the growth with CAKI-1 renal was -100% [100 µM] (active); in the assay on A498 renal, -96% [100 µM] (active); in the assay with CCRF-CEM leukemia it was -0.943% [100 µM] (active); in the assay on MOLT-4 leukemia, -23.3% [100 µM] (active); in the assay with SR leukemia, -25.9% [100 µM] (active); in the assay on RPMI-8226 leukemia, -30.6% [100 µM] (active). In addition, the growth in the assay with OVCAR-8 ovarian was -86.5% [100 µM] (active); in the assay on OVCAR-5 ovarian it was -93.4% [100 µM] (active); with OVCAR-4 ovarian, -98.5% [100 µM] (active); in the assay with SK-OV-3 ovarian, -97.7% [100 µM] (active); in the assay on IGROV1 ovarian, -92.2% [100 µM] (active); in the assay on OVCAR-3 ovarian, -98.4% [100 µM] (active). Further, the growth in the assay with HS 578T breast was -39.5% [100 µM] (active).
Consider `OC(c1cc(-c2ccc(Cl)cc2)nc2c(Cl)cccc12)C1CCCCN1` (configuration not stated), for which the growth with SK-MEL-2 melanoma was -91% (active); with EKVX NSCLC it was -32.9% (active); in the assay with SN12C renal it was -70.3% (active); in the assay on UO-31 renal, -74.5% (active); in the assay with TK-10 renal it was -75.9% (active); in the assay on ACHN renal it was -65.3% (active). Further, the growth in the assay with CAKI-1 renal was -72.5% (active); with A498 renal, 9.48% (active); in the assay on CCRF-CEM leukemia, -59.1% (active); in the assay with MOLT-4 leukemia, -57.5% (active); in the assay with SR leukemia it was -39.4% (active); in the assay on RPMI-8226 leukemia, -17.3% (active). Besides, the growth in the assay on OVCAR-8 ovarian was -75.2% (active); with OVCAR-5 ovarian, -70.9% (active); with OVCAR-4 ovarian it was -85.6% (active); in the assay with SK-OV-3 ovarian it was -73.4% (active); with IGROV1 ovarian, -73.7% (active); in the assay with OVCAR-3 ovarian it was -95.1% (active). For the same molecule, the growth was -47.6% (active) with HS 578T breast and -70.3% (active) with NCI/ADR-RES ovarian.
